Test results published in PubChem BioAssay (Tox21).
Values joined by “and” are separate entries in the source; they are usually repeats but may differ in a detail not shown here. Equal values may be shown once. Records with an inconclusive call do not appear. Active and inactive are the calls of the source. No rule for the calls is given here.

Assay: qHTS assay to identify small molecule antagonists of the estrogen related receptor signaling pathway with the pleiotropic PPARgamma coactivator (PGC) from Tox21 10K library (AID 1224841); also: actives are mostly falling curves and most rising ones were filed inactive; nearly all actives have a fitted effect of over 50% in size
Details: PGC/ERR reporter cell line, ONE-Glo luciferase, 18 h; series mostly up to 92.4 µM; activity, negative = inhibition: at the top concentration
From the text: U.S. Tox21 Program National Center for Advancing Translational Sciences [NCATS] NIH Chemical Genomics Center [NCGC] U.S. Environmental Protection Agency [EPA] National Institutes of Environmental Health Sciences [NIEHS] National Toxicology Program [NTP] U.S. Food and Drug Administration [FDA] Tox21 Assay Overview: Estrogen related receptors (ERRs), the first orphan nuclear receptors discovered, play an important role in the control of cellular energy metabolism. ERRs are required for high-energy production in response to the environmental challenges. The pleiotropic PPARgamma coactivator (PGC) is a major partner of ERR and a key regulator in energy homeostasis. Together they have been implicated in the etiology of metabolic disorders such as Type 2 diabetes and metabolic syndrome. ERR-alpha was also identified as an adverse marker for breast cancer progression; ERR-alpha-positive tumors have a poor prognosis. To screen and to identify environmental compounds that perturb the ERR and PGC/ERR signaling pathways could provide valuable information for potential therapeutic or preventive measures in the treatment of metabolic disease. For identifying PGC/ERR antagonists, PGC/ERR cell line (provided by NTP) has been used to screen Tox21 10K library.
Tox21 Assay Protocol Summary: The PGC/ERR cells were dispensed at 2,000 cells/5 ul/well in 1536-well white plates using a Multidrop dispenser. After the assay plates were incubated at a 37 C/5% CO2 incubator for 6 hours, 23 nL of compounds dissolved in DMSO, positive and negative controls or DMSO only was transferred to the assay plate by a pin tool. The plates were incubated at 37 C for 18 hours. 4 ul/well of One-Glo reagent was added into the assay plates using a Flying Reagent Dispenser. After 30-minute incubation at room temperature, the luminescence intensity in the plates was measured using a ViewLux plate reader.
% is scaled to controls: 0 for no effect and ±100 for the full control effect; potency is read from the fitted curve at half-maximal effect.

| Compound | activity, negative = inhibition | Potency |
| --- | --- | --- |
| C=CC(=O)OCC(C)C | -2.88% (inactive) | – |
| N#C/C(N)=C(/N)C#N | 1.26% (inactive) | – |
| CCOP(=O)(OCC)SCCSCC | 9.76% (inactive) | – |
| O=C(NC(=O)c1c(F)cccc1F)Nc1ccc(OC(F)(F)C(F)OC(F)(F)F)c(Cl)c1 (stereo not given) | -14.5% [at 42.5 µM] (inactive) | – |
| COCCOCCO | 35.6% (inactive) | – |
| Cl/C=C\C[N+]12CN3CN(CN(C3)C1)C2 | -5.03% (inactive) | – |
| Nc1nc(=S)[nH][nH]1 | 2.71% (inactive) | – |
| Brc1ccc(Oc2ccccc2)cc1 | – | inactive |
| O=C1CN=C(c2ccccc2)c2cc(Cl)ccc2N1CC1CC1 | – | 25.5 µM (active) |
| C=CC(C)=O | -2.09% (inactive) | – |
| CCCCN=C=O | -1.07% (inactive) | – |
| ClC=C(Cl)Cl | -18.9% (inactive) | – |
| NC(=O)CI | -24.4% (inactive) | – |
| CC(C)N(C(=O)COc1nnc(C(F)(F)F)s1)c1ccc(F)cc1 | – | 38.6 µM (active) |
| NCC(CC(=O)O)c1ccc(Cl)cc1 (stereo not given) | -1% [at 0.349 µM] (inactive) | – |
| CCBr | 7.99% (inactive) | – |
| Cc1ccc(N)cc1C | 37.9% (inactive) | – |
| CCOP(=O)(OCC)O/C(=C/Cl)c1ccc(Cl)cc1Cl | – | 2.73 µM (active) |
| C=CC(=O)OCCCCO | 36.6% (inactive) | – |
| C=CC(=O)OCC(C)O (stereo not given) | 32.4% (inactive) | – |

| Compound | activity, negative = inhibition | Potency |
| --- | --- | --- |
| ClCc1cccc(Cl)c1 | -1.76% [at 42.5 µM] (inactive) | – |
| O=[Se]=O | – | 13.6 µM (active) |
| IC(I)=C(I)I | – | 21.7 µM (active) |
| CC(c1ccc(O)cc1)(c1ccc(O)cc1)c1ccc(O)cc1 | – | 54.5 µM (active) |
| CCOP(=O)(OCC)Oc1ccc([N+](=O)[O-])cc1 | – | 19.6 µM (active) and 5.45 µM (active) |
| COc1cc(CC(C)N)cc2c1OCO2 (stereo not given) | -6.04% (inactive) | – |
| CC(=O)[C@H]1CC[C@H]2[C@@H]3CC[C@H]4C[C@](C)(O)CC[C@]4(C)[C@H]3CC[C@]12C | 8.44% [at 42.5 µM] (inactive) | – |
| O=C(O)C(F)(F)C(F)(F)C(F)(F)C(F)(F)C(F)(F)C(F)(F)C(F)(F)C(F)(F)C(F)(F)F | -0.681% (inactive) | – |
| CCCCOC(=O)c1ccccc1C(=O)OCc1ccccc1 | – | inactive |
| N#Cc1ccc(Cl)cc1 | -1.91% (inactive) | – |
| CCc1ccc(C(=O)NN(C(=O)c2cc(C)cc(C)c2)C(C)(C)C)cc1 | – | 30.6 µM (active) |
| c1ccc(C2CC2)c(OCC2=NCCN2)c1 | 25.7% [at 42.5 µM] (inactive) | – |
| COC1=CC(=O)O[C@@H](CCc2ccccc2)C1 | -15.6% (inactive) | – |
| CCOC(=O)COc1cc(-c2nn(C)c(OC(F)F)c2Cl)c(F)cc1Cl | 16% (inactive) | – |
| Clc1cc(C(Cl)(Cl)Cl)cnc1Cl | 1.22% (inactive) | – |
| C[C@@H]1CC[C@H]2[C@@H](C)C(=O)O[C@@H]3O[C@@]4(C)CC[C@@H]1[C@]32OO4 | – | 1.88 µM (active) |
| O=[N+]([O-])c1ccc(F)c([N+](=O)[O-])c1 | – | 49 µM (active) |
| CCCC(Cn1cncn1)c1ccc(Cl)cc1Cl (stereo not given) | – | 30.6 µM (active) |
| Sc1ccccc1Cl | 7.35% [at 42.5 µM] (inactive) | – |
| C[C@H]1CNCCc2ccc(Cl)cc21 | -8.49% [at 42.5 µM] (inactive) | – |
